# From PMC4336329 (PLoS ONE, 2015)
# Among all 310,000 compounds or so, about 14,000 (4.5%) showed an effect of 50% or more. The effect is printed as a negative number. Only a selection was taken, and strong results are over-represented in it overall.
# Target: human ether-à-go-go-related gene (hERG) potassium channel (human, UniProt Q12809)
# Assay: primary screen, population patch clamp on CHO cells stably expressing hERG; higher = less effect of the substance
# 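Further: peak tail current of the secondary pulse compared with the same well before compound.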
# Chain of human ether-à-go-go-related gene (hERG) potassium channel (Q12809 whole entry, looked up): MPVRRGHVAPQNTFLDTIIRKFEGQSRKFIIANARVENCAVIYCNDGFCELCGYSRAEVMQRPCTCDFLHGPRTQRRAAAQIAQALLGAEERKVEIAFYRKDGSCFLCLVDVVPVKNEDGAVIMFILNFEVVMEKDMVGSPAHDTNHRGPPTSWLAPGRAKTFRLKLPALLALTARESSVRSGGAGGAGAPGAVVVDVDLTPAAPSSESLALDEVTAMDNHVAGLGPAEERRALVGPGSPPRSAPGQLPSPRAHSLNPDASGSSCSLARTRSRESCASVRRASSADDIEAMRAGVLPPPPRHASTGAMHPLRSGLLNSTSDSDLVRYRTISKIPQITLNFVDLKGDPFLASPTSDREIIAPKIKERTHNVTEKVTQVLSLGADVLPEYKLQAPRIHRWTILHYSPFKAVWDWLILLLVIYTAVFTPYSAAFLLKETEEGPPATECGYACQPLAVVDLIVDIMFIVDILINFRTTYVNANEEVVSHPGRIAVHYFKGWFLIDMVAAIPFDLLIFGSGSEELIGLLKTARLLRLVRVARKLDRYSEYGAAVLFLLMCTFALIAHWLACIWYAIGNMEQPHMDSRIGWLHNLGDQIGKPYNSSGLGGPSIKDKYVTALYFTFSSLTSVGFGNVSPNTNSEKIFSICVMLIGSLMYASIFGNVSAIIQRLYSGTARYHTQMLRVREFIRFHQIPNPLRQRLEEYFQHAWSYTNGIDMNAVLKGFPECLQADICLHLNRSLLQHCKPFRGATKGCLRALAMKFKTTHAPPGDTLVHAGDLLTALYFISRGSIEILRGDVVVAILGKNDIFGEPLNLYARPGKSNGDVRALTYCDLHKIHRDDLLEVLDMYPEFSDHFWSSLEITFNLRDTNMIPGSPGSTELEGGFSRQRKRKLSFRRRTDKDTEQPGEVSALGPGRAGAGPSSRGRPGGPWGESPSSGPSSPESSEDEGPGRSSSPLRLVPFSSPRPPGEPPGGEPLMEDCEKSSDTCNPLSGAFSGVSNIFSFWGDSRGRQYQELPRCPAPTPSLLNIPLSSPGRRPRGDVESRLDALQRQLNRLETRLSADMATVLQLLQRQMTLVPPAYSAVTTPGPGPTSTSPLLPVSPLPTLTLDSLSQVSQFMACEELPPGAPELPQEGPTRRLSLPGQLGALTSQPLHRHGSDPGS
row,SMILES,"hERG current change (%, negative = inhibition) at 10uM [%]"
1,CN1C(=O)C(=Cc2cc([N+](=O)[O-])ccc2N2CCCCC2)C(=O)N(C)C1=O,19.3
2,CCCN1Cc2cccc(C(=O)NC(CC(=O)OCC)c3ccc(C)cc3)c2C1=O (centres unmarked),-81.7
3,COc1ccc(NC(=O)CN2CCCN(S(=O)(=O)c3ccc(F)cc3)CC2)cc1,-36.5
4,Cc1cccc(NS(=O)(=O)c2nnc(NC(=O)c3cccc(C)c3)s2)c1,2.44
5,O=C(CN1CCCC1)N1CCCc2ccccc21.O=C(O)C(=O)O,13.8
6,CCN(CC)CCN(Cc1cc2cc(C)ccc2[nH]c1=O)C(=O)Nc1ccccc1OC,-62.2
7,O=C(CCN1C(=O)/C(=C/c2ccco2)SC1=S)Nc1ccc(C(=O)O)c(O)c1,25.1
8,Nc1nc(Oc2ccc(F)cc2)c(Br)c(=O)[nH]1,7.49
9,CC(Sc1ncc(C(F)(F)F)cc1Cl)C(=O)NC(N)=O (centres unmarked),0.58
10,COc1ccc2cc(CCNC(=O)c3ccc(Br)o3)c(=O)[nH]c2c1,-9.51
11,Nc1nnc(-c2ccccc2)c(-c2ccccc2)n1,-10.7
12,CC(=O)/C=C(\C)Nc1ccccc1O,21.3
13,CCN1C(=O)c2ccccc2S(=O)(=O)c2ccc(C(=O)NCCCN(CC(C)C)CC(C)C)cc21,-12.7
14,CC(C)CNC(=S)N(CCN(C)C)Cc1cc2cc3c(cc2[nH]c1=O)OCO3,0.354
15,Cc1ccccc1C(=O)NCCc1nnc(SCC(=O)Nc2nc(-c3ccccc3)cs2)n1C,7.36
16,C#CCOCCOCCOCCNc1nc(N2CCN(C(=O)[C@H](CCCC[NH3+])n3cc(CCCC)nn3)CC2)nc(N2CCN(C(=O)[C@H](CCCC[NH3+])n3cc(CCC(=O)O)nn3)CC2)n1.[Cl-],17.4
17,O=C(COc1ccc2ccccc2c1)N1CCN(Cc2ccncc2)CC1.O=C(O)C(=O)O,-33.9
18,Br.N#Cc1ccc(CSC2=NCCN2)cc1,-4.5
19,O=C(c1cc(-c2ccncc2)nc2ccc(Br)cc12)N1CCN(c2ccccn2)CC1,-37.2
20,COc1ccc(N(CC(=O)NCCSCc2ccc(C)cc2)S(=O)(=O)c2ccccc2)cc1,3.04
21,Br.CC(C)(C)c1ccc(CN2C3=NCCCN3c3ccccc32)cc1,-77.6
22,CSCCC(NC(=O)c1ccc([N+](=O)[O-])cc1Cl)C(=O)OCC(=O)N(C)C (centres unmarked),-2.34

row,SMILES,"hERG current change (%, negative = inhibition) at 10uM [%]"
1,O=C(CCS(=O)(=O)c1ccc(Cl)cc1)N1CCN(c2ccc(F)cc2)CC1,-76.1
2,CC1Cc2ccccc2N1C(=O)COC(=O)c1ccc(Br)o1 (centres unmarked),8.05
3,C[C@H](NC(=O)N1CCn2c1nc1ccccc12)C(=O)NCc1ccc(F)cc1,-29.6
4,Cc1n[nH]c(C)c1N1C(=O)c2cccc3c(N4CCCCCC4)ccc(c23)C1=O,-21.5
5,CCCCCN(C(=O)CCC(=O)OCCOc1ccccc1Cl)c1c(N)n(CCCC)c(=O)[nH]c1=O,-41.3
6,CN(Cc1ccccc1)C(=O)C1CCCN(Cc2ccc(Cl)cc2)C1.O=C(O)C(=O)O (centres unmarked),-71
7,CCn1cc(C(=O)NCc2ccco2)c2cc(OC)c(OC)cc2c1=O,-20.9
8,COc1ccc(C(=O)NC2CCCCC2)cc1S(=O)(=O)N1CCOCC1,-14.8
9,CCN(CC(=O)NCc1cccs1)C(=O)c1ccc(S(=O)(=O)Nc2ccccc2)cc1,-15.6
10,COc1ccc(C(=O)/C=C2\NCCc3cc(OC)c(OC)cc32)cc1OC,11.6
11,CC1CCN(C(=O)COC(=O)c2cc([N+](=O)[O-])ccc2N2CCOCC2)CC1,-15
12,COc1ccc(C(=O)CN2C(=O)NC3(CCCc4ccccc43)C2=O)cc1 (centres unmarked),-36.2
13,Cc1ccc(NNC(=O)c2ccno2)c(C)c1,11.1
14,Cc1ccc(SCC(=O)NCc2ccncc2)cc1,-6.77
15,COc1ccc(OC)c(NC(=O)C2C3CC4OC(=O)C2C4C3)c1 (centres unmarked),11.2
16,COc1ccc(C(CNC(=O)COc2cc(C)ccc2Cl)N2CCCCC2)cc1 (centres unmarked),1.57
17,C=CCn1c(O)c(N=NC(=O)CNC(=O)/C=C/c2ccco2)c2ccccc21,-58.2
18,Cc1cc(O)cc2c1C(c1ccc(F)cc1)CC1(CC(C)(C)NC(=S)N1)O2 (centres unmarked),14.2
19,NS(=O)(=O)c1cccnc1Nc1cccc(Cl)c1Cl,-3.35
20,Cc1cccc(NC(=O)Nc2ccc(S(N)(=O)=O)cc2)c1,13.4
21,CCC(C)CN1CCC(CO)(Cc2ccccc2Cl)CC1 (centres unmarked),-30
22,CCN(C(=O)COC(=O)CCS(=O)(=O)c1ccc(C)cc1)C1CCS(=O)(=O)C1 (centres unmarked),12.9
